TRPM1 prom inh = inhibitors of MITF-driven TRPM1 promoter in melanoma cells. SK-MEL-5 TRPM1 promoter luciferase, 24 h. inhibition, % at 12.5 µM. hit rate 0.83% among 330,000. AID 488899;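 active means mean inhibition across replicates of 60% or more, whatever share of single replicates reaches that level; inconclusive means some that reach 60%, reason not given; inactive means mean inhibition across replicates below 60%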
TROY NFkB inh = TROY signaling inhibition | Q293 LMP1-TROYcd NF-kB luciferase reporter, 4 h | inhibition, % at 10 µM | hit rate 0.98% among 360,000 | AID 1347056;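 active means compounds whose plate-normalised and pattern-corrected inhibition of the luciferase reporter signal at the single screening dose is 50% or more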
TWEAK-Fn14 inh = blocks TWEAK-Fn14 interaction in a reporter cell assay | inhibition, % at 10 µM | AID 1159606 | hit rate 2% among 360,000 | TWEAK-stimulated Fn14 reporter cells, luciferase luminescence, 8 h; in the data active means inhibition above about 50%
HIF-2a inh = HIF-2a inhibition; 786-0 RCC cells HIF-2a reporter, luciferase luminescence, overnight; inhibition, % at 18.8 µM; hit rate 0.72% among 360,000;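 active means inhibition of the luminescence signal of 40% or more relative to plate controls, in a single-dose primary screen at 18.75 µM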
EBV LMP1 NFkB = Epstein-Barr LMP1 NF-kappaB reporter inhibition; LMP1-induced NF-kappaB luciferase reporter cells, luminescence; inhibition, % at 12.5 µM; hit rate 0.69% among 350,000; AID 504558; in the data active means inhibition above about 41%; inconclusive means no clear call, values can overlap the other calls;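 further: 0% = neutral control wells and 100% = reference inhibitor control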
Shn3 inh set2 = inhibitors of Schnurri-3 3'UTR reporter in osteoblasts; inhibition, % at 12.5 µM; Clone20 osteoblast Shn3 3'UTR firefly luciferase, 24 h; hit rate 0.52% among 360,000;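 active means mean inhibition of at least 75% with every replicate also reaching 75%; inconclusive means mean inhibition at least 75% but some replicate below; inactive means mean inhibition below 75%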;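 further: 0% = median of neutral control wells and 100% = pilot-screen positive control compound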
* marks the source's active call; other numbers are inactive results; ! = a repeat was not active. Most compounds without a hit are left out; they make up all but 3.4% or so of the library.

CCn1nc(/C=C/c2ccccc2)nc2c(=O)n(C)c(=O)nc1-2 was read as TRPM1 prom inh 103.8*, TROY NFkB inh 83.4*, TWEAK-Fn14 inh 106.2*, HIF-2a inh -19.9, EBV LMP1 NFkB 71.7* and Shn3 inh set2 97.8*.
CC1OC(OC2CC(O)C3(CO)C4C(O)CC5(C)C(C6=CC(=O)OC6)CCC5(O)C4CCC3(O)C2)C(O)C(O)C1O (centres undefined) was read as TRPM1 prom inh 86.7*, TROY NFkB inh 44.2, TWEAK-Fn14 inh 91.6*, HIF-2a inh 84.4*, EBV LMP1 NFkB 80.0* and Shn3 inh set2 -10.5.
O=C(C1CCCN(c2nnc(-n3cccc3)s2)C1)N1CCC2(CC1)OCCO2 (centres undefined) was read as TRPM1 prom inh -1.8, TWEAK-Fn14 inh 74.4*, HIF-2a inh 4.7, EBV LMP1 NFkB 10.5 and Shn3 inh set2 -13.3.
For CN1C(=O)N(C)C(=O)C2(Cc3cc(NC(=O)c4ccc(F)cc4)ccc3N3CCCC32)C1=O (centres undefined) the results were TRPM1 prom inh 6.5, TROY NFkB inh -19.4, TWEAK-Fn14 inh -28.5, HIF-2a inh 6.8, EBV LMP1 NFkB -0.9 and Shn3 inh set2 5.1.
`c1cc(CCN2CCCC2)ccn1` gave TRPM1 prom inh 8.0, TROY NFkB inh 9.7, TWEAK-Fn14 inh 2.1, HIF-2a inh 10.9, EBV LMP1 NFkB -6.4 and Shn3 inh set2 3.5.
Screening O=C1NCN(c2ccccc2)C12CCN(C(c1cccs1)c1nnnn1Cc1ccccc1)CC2 (centres undefined) returned TROY NFkB inh 7.8, TWEAK-Fn14 inh 3.9, HIF-2a inh 15.7 and Shn3 inh set2 0.1.
`Oc1ccc2c3c1O[C@H]1[C@@H](O)CC[C@@]4(O)[C@@H](C2)N(CC2CCC2)CC[C@]314` gave TRPM1 prom inh 2.6, TROY NFkB inh -3.4, TWEAK-Fn14 inh 4.5, HIF-2a inh -2.3, EBV LMP1 NFkB 68.5*! and Shn3 inh set2 15.9.
`CC(=O)OC1C(O)C(C)OC(OC2C(OC(=O)C3CCC4C(C3)OC3(CC(OC(=O)/C=C/c5ccccc5)C(C)CO3)C43CO3)OC(C)C(O)C2OC(C)=O)C1O` (centres undefined) gave TRPM1 prom inh 87.0*, TROY NFkB inh 84.0*, TWEAK-Fn14 inh 101.1*, HIF-2a inh 65.4*, EBV LMP1 NFkB 84.7* and Shn3 inh set2 96.5*.
Screening CC(Cc1ccccc1)N(C)CC1C(=O)C2CCC1C2 (centres undefined) returned TRPM1 prom inh 7.1, TROY NFkB inh -11.6, TWEAK-Fn14 inh -19.8, HIF-2a inh -19.8, EBV LMP1 NFkB -6.4 and Shn3 inh set2 12.9.
For O=[N+]([O-])/C=C/c1c(Cl)cccc1Cl the results were TRPM1 prom inh 110.8*, TROY NFkB inh 7.7, TWEAK-Fn14 inh 51.7*, HIF-2a inh -6.4, EBV LMP1 NFkB -0.5 and Shn3 inh set2 77.1.
`Brc1ccc2c(c1)CN(CC1CCCCC1)Cc1cnnn1-2` gave TROY NFkB inh 2.8, TWEAK-Fn14 inh 5.8, HIF-2a inh -1.1 and Shn3 inh set2 6.5.
`c1ccc(CN2COC3CCCCCC32)cc1` (centres undefined) gave TROY NFkB inh 55.0*, TWEAK-Fn14 inh 4.1, HIF-2a inh 7.7 and Shn3 inh set2 6.6.
For COc1cc(C(=O)N/N=C/C23CC[C@@H](O)CC2(O)CC[C@@H]2[C@@H]3CCC3(C)C(C4=CC(=O)OC4)CCC23O)ccc1O (some centres undefined) the results were TRPM1 prom inh -16.3, TROY NFkB inh -12.7, TWEAK-Fn14 inh -10.6, HIF-2a inh 6.9, EBV LMP1 NFkB -15.2 and Shn3 inh set2 1.2.
Screening C[C@H]1CCCC(=O)CCC/C=C/c2cc(O)cc(O)c2C(=O)O1 returned TRPM1 prom inh 7.3, TROY NFkB inh 14.8, TWEAK-Fn14 inh 41.5, HIF-2a inh 20.9, EBV LMP1 NFkB 15.7 and Shn3 inh set2 10.4.
For COC(=O)C1C2CC[C@@H](CC1OC(=O)c1ccccc1)N2 (some centres undefined) the results were TRPM1 prom inh 2.2, TROY NFkB inh -10.5, TWEAK-Fn14 inh 3.6, HIF-2a inh 0.2, EBV LMP1 NFkB 90.3* and Shn3 inh set2 -14.6.
Screening Cc1cc(C)cc(N2C(=O)NC(=O)/C(=C\c3cccn3-c3ccccc3)C2=O)c1 returned TRPM1 prom inh 66.2*, TROY NFkB inh 48.8, TWEAK-Fn14 inh 65.8*, HIF-2a inh 42.9*, EBV LMP1 NFkB 8.5 and Shn3 inh set2 74.0.
CCOC(=O)[C@]12Cc3c(cc(OC)c(OC)c3OC)[C@H]1N(C)C(=O)c1cc(OC)ccc12 was read as TROY NFkB inh 22.2, TWEAK-Fn14 inh 29.3 and HIF-2a inh 26.9.
CCOc1ccc(-c2cc(C)[n+](CCO)c(-c3ccc(OCC)cc3)c2)cc1 was read as TRPM1 prom inh 62.8*, TROY NFkB inh 19.3, TWEAK-Fn14 inh 6.7, HIF-2a inh 12.9, EBV LMP1 NFkB -0.9 and Shn3 inh set2 16.0.
For CN(C)c1ccc(/C=C/C=C/c2sc3ccccc3[n+]2C)cc1 the results were TRPM1 prom inh 63.0*, TROY NFkB inh 19.6, TWEAK-Fn14 inh 40.9, HIF-2a inh 0.2 and EBV LMP1 NFkB 21.4.
N#CC(C#N)=NNc1ccc(-n2ccc(C(F)(F)F)n2)cc1 was read as TRPM1 prom inh 41.9, TROY NFkB inh 67.5*, TWEAK-Fn14 inh 91.4*, HIF-2a inh -21.4 and EBV LMP1 NFkB 59.7*.
`COCCOC(=O)c1c(N)n(Cc2ccccc2)c2nc3ccccc3nc12` gave TRPM1 prom inh 8.1, TROY NFkB inh 65.4*, TWEAK-Fn14 inh 19.9, HIF-2a inh 14.8, EBV LMP1 NFkB 21.3 and Shn3 inh set2 4.4.
For COC(=O)C1=C(c2ccc(F)cc2OCc2ccccc2)C[C@@H]2CC[C@H]1N2C(=O)NC1CCCCC1 the results were TRPM1 prom inh 8.9, TROY NFkB inh 12.5, TWEAK-Fn14 inh -13.6, HIF-2a inh 18.8, EBV LMP1 NFkB -3.2 and Shn3 inh set2 45.3.
`Cc1ccc(C2CC3CCC(C2)N3Cc2ccccc2F)cc1` (centres undefined) gave TRPM1 prom inh -12.6, TROY NFkB inh -7.8, TWEAK-Fn14 inh -10.3, HIF-2a inh 23.5, EBV LMP1 NFkB -12.0 and Shn3 inh set2 13.3.
Screening CCN1C(=O)/C(=C/c2ccc(N(CC)CC)cc2OC)C(=O)NC1=S returned TRPM1 prom inh 1.7, TROY NFkB inh 9.6, TWEAK-Fn14 inh 67.3*, HIF-2a inh 27.2, EBV LMP1 NFkB -17.1 and Shn3 inh set2 6.6.
Screening Nc1c(C(=O)NCc2ccco2)c2nc3ccccc3nc2n1CCN1CCOCC1 returned TRPM1 prom inh -2.7, TROY NFkB inh 0.7, TWEAK-Fn14 inh 5.7, HIF-2a inh 4.8, EBV LMP1 NFkB 13.3 and Shn3 inh set2 -20.0.

Screens as filed in PubChem.
